Results filed as inconclusive are left out. Entries that show only a call come without a potency. The source made the active and inactive calls. Calls come from the whole dose curve; as a rule, active = well fitted curve in the direction sought with a large enough effect; inconclusive = small, poorly fitted or top-dose-only effect, or another doubt; inactive = no such curve, though single readings can be large; an effect the other way counts as inactive or inconclusive.
What was measured:
[1] = Quantitative highthroughput screen to assess conditional lethalithy of NOMO1 cells grown in RPMI1640 with untreated serum (RPMI+s) (AID 1963876); settings: NOMO1 AML cells in RPMI+serum, CellTiter-Glo viability, 48 h; series mostly up to 45.8 µM; note: nearly all actives have a fitted effect of over 35% in size
Summary of the method: (§1)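 Each medium arm—HPLM with 10% dialyzed FBS, or RPMI1640 with 5 mM glucose and 10% untreated or dialyzed FBS—was screened against an 11-point, 3-fold compound titration for 48 h at 37 °C, with CellTiter-Glo luminescence as endpoint.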

[2] = Quantitative highthroughput screen to assess conditional lethalithy of NOMO1 cells grown in RPMI1640 with dialyzed fetal bovine serum (RPMI+ds) (AID 1963877); settings: NOMO1 in RPMI+dialyzed FBS viability, ATP luminescence, 48 h; series mostly up to 45.8 µM; note: nearly all actives have a fitted effect of over 30% in size
Summary of the method: as §1

[3] = Quantitative highthroughput screen to assess conditional lethalithy of NOMO1 cells grown in Human Plasma-Like Medium with dialyzed fetal bovine serum (HPLM+ds) (AID 1963878); settings: NOMO1 AML cells in HPLM+ds, CellTiter-Glo viability, 48 h; series mostly up to 45.8 µM; note: nearly all actives have a fitted effect of over 35% in size
Summary of the method: as §1

[4] = Quantitative highthroughput screen to assess conditional lethalithy of P12 Ichikawa cells grown in Human Plasma-Like Medium with dialyzed fetal bovine serum (HPLM+ds) (AID 1963879); settings: ATP luminescence, 48 h; Potency: viability; series mostly up to 45.8 µM; note: nearly all actives have a fitted effect of over 35% in size
Summary of the method: as §1

[5] = Quantitative highthroughput screen to assess conditional lethalithy of P12 Ichikawa cells grown in RPMI1640 with dialyzed fetal bovine serum (RPMI+ds) (AID 1963880); settings: ATP luminescence, 48 h; Potency: P12-Ichikawa viability; series mostly up to 45.8 µM; note: nearly all actives have a fitted effect of over 35% in size
Summary of the method: as §1

[6] = Quantitative highthroughput screen to assess conditional lethalithy of P12 Ichikawa cells grown in RPMI1640 with untreated serum (RPMI+s) (AID 1963881); settings: ATP luminescence, 48 h; Potency: viability; series mostly up to 45.8 µM; note: nearly all actives have a fitted effect of over 35% in size
Summary of the method: as §1

[7] = Quantitative highthroughput screen to assess conditional lethalithy of SEM cells grown in Human Plasma-Like Medium with dialyzed fetal bovine serum (HPLM+ds) (AID 1963882); settings: SEM B-ALL cells in HPLM+ds, CellTiter-Glo viability, 48 h; series mostly up to 45.8 µM; note: nearly all actives have a fitted effect of over 35% in size
Summary of the method: as §1

[8] = Quantitative highthroughput screen to assess conditional lethalithy of SEM cells grown in RPMI1640 with unreated serum (RPMI+s) (AID 1963883); settings: SEM B-ALL cells, CellTiter-Glo viability, 48 h; series mostly up to 45.8 µM; note: nearly all actives have a fitted effect of over 35% in size
Summary of the method: as §1

[9] = Quantitative highthroughput screen to assess conditional lethalithy of SEM cells grown in RPMI1640 with dialyzed fetal bovine serum (RPMI+ds) (AID 1963884); settings: SEM B-ALL cells, RPMI+dialyzed FBS, CellTiter-Glo viability, 48 h; series mostly up to 45.8 µM; note: nearly all actives have a fitted effect of over 35% in size
Summary of the method: as §1
Potency is the fitted concentration of half-maximal effect.

Row | SMILES | Potency [1] | Potency [2] | Potency [3] | Potency [4] | Potency [5] | Potency [6] | Potency [7] | Potency [8] | Potency [9]
1 | C#C[C@]1(O)CC[C@H]2[C@H]3CCc4cc(OC)ccc4[C@H]3CC[C@@]21C | inactive | inactive | inactive | inactive | inactive | inactive | inactive | inactive | inactive
2 | COc1ccc2c(c1)CC[C@H]1[C@@H]2CC[C@]2(C)[C@@H](NCCCCCCN3C(=O)C=CC3=O)CC[C@H]12 | inactive | inactive | inactive | inactive | inactive | inactive | inactive | inactive | inactive
3 | Cc1cc(CS(=O)(=O)c2ccccc2)cc(OCc2ccc(CN3CCC[C@H]3CO)cc2)c1 | 1050 nM (active) | 1320 nM (active) | 662 nM (active) | 743 nM (active) | 1180 nM (active) | 1050 nM (active) | 590 nM (active) | 332 nM (active) | 526 nM (active)
4 | NS(=O)(=O)OC[C@@H]1C[C@@H](n2ccc3c(N[C@H]4CCc5ccccc54)ncnc32)C[C@H]1O | 526 nM (active) | 526 nM (active) | 590 nM (active) | 2960 nM (active) | 1660 nM (active) | 2090 nM (active) | 1480 nM (active) | 1480 nM (active) | 1320 nM (active)
5 | CCc1cnn2c(NCc3ccc[n+]([O-])c3)cc(N3CCCC[C@@H]3CCO)nc12 | 118 nM (active) | 93.5 nM (active) | 105 nM (active) | 118 nM (active) | 118 nM (active) | 118 nM (active) | 74.3 nM (active) | 59 nM (active) | 59 nM (active)
6 | C[C@]12C=CC(=O)N[C@@H]1CC[C@H]1[C@H]3CC[C@@H](C(=O)Nc4cc(C(F)(F)F)ccc4C(F)(F)F)[C@@]3(C)CC[C@@H]12 | inactive | inactive | inactive | inactive | inactive | inactive | inactive | inactive | inactive
